# Pol kappa inh: DNA polymerase kappa (human) inhibition; Q9UBT6; purified Pol kappa, fluorescent DNA synthesis assay, 10 min; Potency, µM (top dose mostly 107 µM), for inactives: at the top dose activity, negative = inhibition, actives largely listed as inhibitors; 400,000 compounds, 0.53% hits; AID 588579; also: potency is read from the fitted curve at half-maximal effect; % is scaled to controls: 0 for no effect and ±100 for the full control effect
#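 Kinetic fluorescence screen: compound preincubated 15 min RT with 10 nM enzyme; 50 nM substrate (final) initiates; reads at 0/10 min.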
# PI5P4Ka inh: blocks human PI5P4K alpha kinase activity; P48426; PI5P4Kalpha enzyme, ADP-Glo luminescence, 60 min; active compounds read low; max response, %; 330,000 compounds, 1.2% hits; active = max response of -50% or lower; inconclusive = between -30% and -50%; inactive = -30% or higher; also: value at the top dose of about 77 µM; % is scaled to controls: 0 for no effect and ±100 for the full control effect
#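 Single end-point luminescence (ADP-Glo) quantified ADP from PI5P4Kalpha turnover; ATP 5 microM final, 1 h at RT, 0.1% CHAPS and 0.28 mM EGTA in HEPES pH 7.4.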
# POLI inh: inhibitors of human DNA polymerase iota | Potency, µM (top dose mostly 115 µM), without a hit: at the top dose activity, negative = inhibition, usual class: inhibitors | Pol iota fluorescent replication assay, 10 min | 390,000 compounds, 1% hits; also: potency is read from the fitted curve at half-maximal effect
#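 Pol iota at 10 nM preincubated 15 min with compounds at room temperature; reaction started with fluorescent substrate, 50 nM final. Fluorescence read kinetically at 0 and 10 min; buffer-only wells as negative control.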
# Pol beta inh: DNA polymerase beta (human) inhibition | P06746 | Pol beta primer extension/strand displacement, fluorescence kinetic | Potency, µM (doses to about 114 µM), inactives show at the highest dose activity change, negative = inhibition, actives largely listed as inhibitors | 340,000 compounds, 1.3% hits; also: potency is read from the fitted curve at half-maximal effect; % is scaled to controls: 0 for no effect and ±100 for the full control effect
#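 Preincubation: enzyme (10 nM) with compound, 15 min, RT. Reaction: substrate added to 50 nM final. Reads: 0 and 10 min. Analysis: normalized, Hill fit.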
# Pol eta inh: blocks human DNA polymerase eta activity; Q9Y253; recombinant Pol eta, fluorescent DNA replication assay; Potency, µM (highest dose often 114 µM), for inactives: top-dose activity change, negative = inhibition, most hits filed as inhibitors; 390,000 compounds, 1.2% hits; AID 588591; also: potency is read from the fitted curve at half-maximal effect; % is scaled to controls: 0 for no effect and ±100 for the full control effect
#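 Pol eta (10 nM) was preincubated with compounds for 15 min at room temperature, after which fluorescent replication substrate (50 nM final) was added to start the reaction. Fluorescence was read kinetically at 0 and 10 min.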
# WRN helicase inh: blocks human WRN helicase; Q14191; WRN helicase unwinding, fluorescent forked duplex, kinetic; Potency, µM (doses to about 114 µM), for inactives: at the top dose activity change, negative = inhibition, actives largely listed as inhibitors; 360,000 compounds, 0.46% hits; AID 651768; also: potency is read from the fitted curve at half-maximal effect; % is scaled to controls: 0 for no effect and ±100 for the full control effect; nearly all actives have a fitted effect of over 55% in size
#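 Screening of the MLSMR collection measured strand separation of a quenched forked DNA duplex (100 nM) by 20 nM WRN with 2 mM ATP, all final. Compounds were preincubated with enzyme 15 min at room temperature.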
# * marks the source's active call; other numbers are inactive results; ? = inconclusive; nt = no result given; [ ] = remark or other dose. Compounds with a hit are over-represented: about 2.8% of the library has one in this group of screens. Unless noted, calls follow the shape of the dose curve; as a rule, active = well fitted curve in the direction sought with a large enough effect; inconclusive = small, poorly fitted or top-dose-only effect, or another doubt; inactive = no such curve, though single readings can be large; an effect the other way counts as inactive or inconclusive.
SMILES,Pol kappa inh,PI5P4Ka inh,POLI inh,Pol beta inh,Pol eta inh,WRN helicase inh
CC(NC(=O)OC(C)(C)C)C(=O)Oc1cc2oc(=O)cc(-c3ccccc3)c2cc1Cl (stereo unspecified),-4.4%,-69.2*,-7.7%,-21.0%,-0.4%,-8.3%
Oc1cccc(/C=N/c2c(-c3ccco3)nc3ccccn23)c1,-11.1%,nt,25.1µM*,0.9%,-14.3%,-16.5%[57.1 µM]
Cc1nn(-c2ccccn2)c2c1C(=O)C(Br)CC2 (stereo unspecified),-3.3%,?,133.0%,9.8%,7.0%,56.2µM*
CCCn1c(=O)c2sccc2n2c(CCCC(=O)NCc3ccco3)nnc12,?,?,20µM*,?,35.5µM*,?
O=C(C1Cc2ccccc2CN1S(=O)(=O)c1ccc(F)cc1)N1CCOCC1 (stereo unspecified),-3.4%,nt,20.9%,10.3%,-1.7%,4.4%
O=C(OCc1c(F)cccc1Cl)c1cccnc1Cl,1.4%,16.0,37.9%,-10.7%,-15.6%,-9.7%
O=C(O)/C=C/c1cn(-c2ccccc2)nc1-c1cccc([N+](=O)[O-])c1,2.0%,-3.4,22.2%,6.8%,-14.8%,-1.5%
O=C(Cn1ncc2c3ccccc3n(Cc3cccc(Cl)c3)c2c1=O)NC1CCCCCC1,-14.8%,nt,?,12.6µM*,?,nt
Cn1c(=O)[nH]c(=O)c2c1nc1n2CCN1c1ccccc1,?,nt,79.4µM*,7.5%,-2.3%,nt
CC(=O)Nc1cccc(-c2cc(NC=O)c3ncc(-c4cccc(C(C)=O)c4)n3c2)c1,nt,-55.3*,nt,nt,nt,-19.0%[57.1 µM]
COCCN(C(=O)COC(=O)COc1ccc2c(c1)CCC2)c1c(N)n(Cc2ccccc2)c(=O)[nH]c1=O,-9.6%,7.8,8.5%,nt,-19.6%,-1.1%
O=C(Cc1cccs1)Nc1nnc(SCC(=O)NC2CCCCC2)s1,-30.9%,-25.0,?,?,?,-17.5%
CCN1CCN(C(=O)c2cc(-c3ccco3)nc3ccccc23)CC1,?,-18.7,39.8µM*,nt,35.5µM*,-15.2%
COc1ccc(C2CC(c3ccccc3)Oc3cc4c(cc32)OCO4)cc1 (stereo unspecified),-2.2%,nt,?,nt,nt,nt
COc1cc(/C=N/NC(=O)Cc2ccc(Br)cc2)cc(OC)c1O,-12.6%,-5.4,60.8%,22.4µM*,-15.5%,-5.2%
CCC(C)C(NC(=O)OC(C)(C)C)C(=O)NC1COC2CC(n3cc(C)c(=O)[nH]c3=O)OC12 (stereo unspecified),12.9%,nt,5.4%,nt,nt,nt
COc1ccc2sc(N(Cc3cccnc3)C(=O)c3ccc4c(c3)OCCO4)nc2c1,-12.5%[60.1 µM],nt,-5.2%,17.5%,-6.7%,nt
CC(=O)Nc1ccc(NC(=O)Cc2ccc(S(=O)(=O)N3CCCCC3)s2)cc1,-24.4%,?,?,?,12.6µM*,?
O=C(/C=C/c1ccccc1)NC(=S)NNC(=O)c1ccco1,1.6%,-23.3,-3.1%,-13.5%,-12.0%,-15.1%
Cc1ccc(S(=O)(=O)Nc2c(O)ccc3ccccc23)cc1,-10.6%,-27.3,?,nt,-6.0%,39.8µM*
COc1ccccc1C(=O)NCCC(=O)NC(C)c1ccc(-n2ccnc2)cc1 (stereo unspecified),4.5%,6.1,23.6%,nt,-12.9%,-3.9%
COc1ccc(/C=N/NC(=O)c2ccc(-n3cnnn3)cc2)cc1,-4.0%,-3.5,20.5%,nt,-16.4%,-7.6%
Cc1ccc(NC(=O)c2cc(N3C(=O)C=CC3=O)ccc2N2CCOCC2)cc1Cl,1.0%,-76.5*,22.6%,-1.6%,-16.8%,?
O=[N+]([O-])c1ccc2[nH]c(=S)[nH]c2c1,0.3%,-0.4,-10.4%,nt,-10.6%,7.0%
COc1ccc(C(=O)c2oc3ccccc3c2NC(=O)COc2c(C)cc(C)cc2C)cc1,2.4%,nt,-9.7%,13.7%,-11.0%,nt
COc1ccc(CCNC(=O)Cn2c(=O)n(-c3ccc(OC)c(OC)c3)c(=O)c3ccccc32)cc1OC,79.4µM*,nt,?,22.6%,-1.1%,nt

# Screens (PubChem)
